Measured values from PubChem BioAssay (Tox21).
Calls of active or inactive are those of the source. Calls follow the shape of the dose curve; as a rule, active = well fitted curve in the direction sought with a large enough effect in the repeat runs; inconclusive = weak or mixed curves; inactive = flat fitted curve, though single readings scatter.

Experiment: qHTS assay to test for compound auto fluorescence at 535 nm (green) in HEK293 cell free culture (AID 720682)
Settings: cell-free medium, green autofluorescence 485/535 nm, active compounds read high; series mostly up to 91.3 µM; activity change: at the top concentration
Outline: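 Compounds were pin-transferred into cell-free DMEM with 10% FBS, and green fluorescence was read at excitation 485 nm and emission 535 nm. Intensities were expressed as fluorescein-equivalent values.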
% is scaled to controls: 0 for no effect and ±100 for the full control effect.

SMILES | activity change | outcome
O=C(COCCOCCOCC(=O)Nc1c(I)cc(I)c(C(=O)O)c1I)Nc1c(I)cc(I)c(C(=O)O)c1I | -0.156% [at 46 µM] (inactive) | 
C=C(C)C(=O)OC | 0.0665% (inactive) | 
CC1=CC[C@H](CC=O)C1(C)C | -0.0712% (inactive) | 
C=C(C)[C@@H]1CC[C@@H](C)C[C@@H]1O | 0.146% (inactive) | 
COCCOCCOCCOC | 0.0576% (inactive) | 
COc1ccc(OC)c(NC(=O)CC(C)=O)c1 | -0.0084% (inactive) | 
CCCCC(=O)N(C)C | -0.012% (inactive) | 
C1=C\CC/C=C\CC/1 | 0.0187% [at 95.7 µM] (inactive) | 
CCS(=O)(=O)CCn1c([N+](=O)[O-])cnc1C | 0.0328% [at 18.6 µM] (inactive) | 
CC(Cl)COP(=O)(OCC(C)Cl)OCC(C)Cl (stereo not given) | 0.0982% (inactive) | 
CCCCC(C)C(=O)O (stereo not given) | 0.0321% (inactive) | 
CCCCC/C=C/CC(=O)OC | 0.0756% (inactive) | 
C=C(C)C(=O)OCCCCCCOC(=O)C(=C)C | 0.0449% (inactive) | 
NS(=O)(=O)c1ccc(Cl)c(S(N)(=O)=O)c1 | -0.029% [at 46 µM] (inactive) | 
CC(C)SCc1ccco1 | 0.0908% [at 46 µM] (inactive) | 
F[Si-2](F)(F)(F)(F)F |  | inactive
CCC(O)C(C)(C)C (stereo not given) | -0.0077% [at 95.7 µM] (inactive) | 
Cc1ccccc1OCC1CO1 (stereo not given) | -0.0495% (inactive) | 

SMILES | activity change | outcome
Cc1nc(C)nc(N2C[C@@H](C)N(c3ccnc([C@@H](C)O)n3)[C@@H](C)C2)n1 | 0.0061% [at 46 µM] (inactive) | 
CC(=O)OC(C)c1ccccc1 (stereo not given) | -0.0425% (inactive) | 
O=C(O)c1ccccc1C(=O)OCc1ccccc1 | 0.0731% (inactive) | 
C=COCCOCCOC=C | 0.0967% (inactive) | 
CCCCCCCCOC(C)=O | 0.0048% (inactive) | 
CCN(Cc1cccc(S(=O)(=O)O)c1)c1ccccc1 | -0.0502% (inactive) | 
O=C(CN1CCN(Cc2ccc3c(c2)OCO3)CC1)N1c2ccccc2Sc2ccccc21 | 0.0775% [at 46 µM] (inactive) | 
CC(=O)N(CC(O)CO)c1c(I)c(C(=O)NCC(O)CO)c(I)c(C(=O)NCC(O)CO)c1I (stereo not given) | -0.131% [at 46 µM] (inactive) | 
CC1=NN(c2ccc(S(=O)(=O)O)cc2)C(=O)C1N=Nc1ccccc1 (stereo not given) | -0.0024% (inactive) | 
C=CCOCC(CO)(COCC=C)COCC=C | 0.0686% (inactive) | 
C=C[Si](C)(C)O[Si](C)(C)C=C | 0.0455% (inactive) | 
CCCCC[Si](OCC)(OCC)OCC | -0.0192% (inactive) | 
O=C(O)c1ccccc1C(=O)Nc1ccc(S(=O)(=O)Nc2nccs2)cc1 | -0.0482% [at 46 µM] (inactive) | 
Nc1cc(S(=O)(=O)O)ccc1S(=O)(=O)O | 4.6e-05% (inactive) | 
O=CN1CCOCC1 | 0.0165% (inactive) | 
CCCCOC(=O)C(C)OC(=O)CCC (stereo not given) | 0.0088% (inactive) | 
CC(=O)OC(C(=O)c1ccccc1)c1ccccc1 (stereo not given) | -0.0042% (inactive) | 
